Test results from PubChem BioAssay AID504437 (Emory University Molecular Libraries Screening Center, 2011).
Among all 2,100 compounds or so, about 940 (45%) were called active.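 Rule for the calls: active = mean of three repeat readings of reporter signal inhibition above a set limit (cut at about 70% in these data); inactive = the rest.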 The set was probably picked from earlier hits. This excerpt belongs to a sample that is enriched for actives.

Assay: CHOP promoter reporter blockers, replicate testing – cell-based, confirmation (AID 504437);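 note: 0% = tunicamycin plus vehicle and 100% = wells lacking tunicamycin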
Details: CHO-CHOP promoter luciferase reporter, tunicamycin-induced, luminescence; at 10 µM; active compounds read high

Question: For `CCCCCCN=C(CC)c1c(O)n(CCCC)c(=O)[nH]c1=O`, which inhibition is on record?
Answer: 118% (active)

Question: Which inhibition does the source give for `O=C(CSC1c2ccccc2-c2ccccc21)N/N=C/c1ccccc1` here?
Answer: 70.5% (active)
